The text below walks through data of PubChem BioAssay AID485364 (National Center for Advancing Translational Sciences (NCATS), 2010).

Screen size: about 360,000 compounds; about 11,000 (3.1%) were called active. About 4% were inconclusive and are not listed. Calls follow the shape of the dose curve; as a rule, active = well fitted inhibition curve with a large enough effect; inconclusive = small, poorly fitted or top-dose-only effect; inactive = no such curve, though single readings can be large or run the other way. The entries come from a sample that favours actives as a whole. A call without a number means that no potency is given here.
Potency is read from the fitted curve at half-maximal effect.

The experiment has as its target Schistosoma mansoni thioredoxin glutathione reductase (TGR) (UniProt Q962Y6). Put plainly: qHTS Assay for the Inhibitors of Schistosoma Mansoni Peroxiredoxins. Also: nearly all actives have a fitted effect of over 60% in size. The following applies: purified TGR, DTNB reduction, TNB absorbance 405 nm; series mostly up to 114 µM. In a few lines:
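First, TGR (20 nM dispensed) and NADPH were mixed with compound. Second, a 15 min room-temperature incubation followed. Third, further NADPH and then DTNB were added to start the reaction. Finally, TNB absorbance was monitored kinetically.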
(In general: In qHTS, concentration-response curves come from the screen itself.)
For the compound `O=C(CCN1C(=O)c2ccccc2C1=O)Nc1cccc(F)c1`, the Potency result was “inactive”.
On to `O=C1c2ccccc2C(=O)N1CCC(O)C[N+](=O)[O-]` (stereo not given), for which the Potency was 28.2 µM (active).
Under `O=C(OCCN1C(=O)c2ccccc2C1=O)Oc1ccccc1` stands “inactive”; under `Cc1ccc(CCNC(=O)C2CCN(c3nnc(-n4cccc4CNc4ccc(C)cc4)s3)CC2)cc1`, “inactive”.
Under `COc1ccc(-c2noc(-c3ccc(N4CCN(c5ccccc5)CC4)c([N+](=O)[O-])c3)n2)cc1OC` stands “inactive”.
With `COc1ccc(S(=O)(=O)NC(CC(=O)NCc2ccccc2OC)c2ccco2)cc1` (stereo not given) the entry was “inactive”; with `O=C(NCCc1ccccc1)C(=O)NCC(c1ccco1)S(=O)(=O)c1ccccc1` (stereo not given), “inactive”; with `COc1ccccc1CNC(=O)C(=O)NCC(c1ccco1)S(=O)(=O)c1ccc(F)cc1` (stereo not given), 10 µM (active).
For `COc1ccc(S(=O)(=O)N(CC(=O)NCc2ccco2)c2ccc(F)cc2)cc1`, the Potency result was “inactive”.
With `O=C(NCc1ccncc1)C(=O)NCc1ccco1` the entry was “inactive”.
Take `O=C(NCc1ccccc1)C(=O)NCC(c1ccco1)S(=O)(=O)c1ccc(Cl)cc1` (stereo not given): the Potency was 50.1 µM (active).
Under `COC(=O)c1cnc(N2CCN(c3ccccc3OC)CC2)c2ccccc12` stands “inactive”; under `Cc1ccc(F)cc1S(=O)(=O)N1CCC(c2nc3ccccc3s2)CC1`, “inactive”.
Under `Cc1ccc2c(c1)N(C(=O)CCC(=O)NCc1ccccc1F)CC(C)O2` (stereo not given) stands “inactive”; under `CC(=O)N1CCCc2cc(S(=O)(=O)N3CCC(C(=O)NCc4ccc(C)cc4)CC3)ccc21`, “inactive”; under `Cc1ccc(CN2CCN(Cc3ccc4ncccc4c3)CC2CCO)cc1` (stereo not given), “inactive”.
With `Cc1ccc(Cn2c(=O)n(Cc3nc(-c4ccccc4)no3)c(=O)c3cc4c(cc32)OCO4)cc1` the entry was “inactive”.
For `CCOc1ccc(C2c3[nH]c4ccccc4c3CCN2Cc2cccn2-c2ncccn2)cc1` (stereo not given), the Potency result is “inactive”.
With `CCOC(=O)COc1cc(OCC(=O)OCC)c2c(=O)cc(-c3ccccc3)oc2c1` the entry was “inactive”; with `CCNC(=S)Nc1cccc(Cl)c1C`, “inactive”.
`Cc1cc(C)c(NC(=O)CN2C(=O)c3cccnc3Oc3ccc(Cl)cc32)c(C)c1`: the Potency result was “inactive”.
Consider `COc1ccccc1OCC(=O)Nc1ccccc1C(=O)NC1CC1`, for which the Potency entry was “inactive”.
Under `Cc1ccc(NC(=O)CSc2nc3c([nH]c4ccccc43)c(=O)n2-c2ccccc2)c(C)c1` stands “inactive”.
As for `COc1ccc(NC(=O)CSc2nccn2C2CCCC2)cc1OC`, the Potency result was “inactive”.
With `CN(Cc1ccccc1)C(=O)c1cn(C)c2ccc(S(=O)(=O)N(C)C3CCCCC3)cc2c1=O` the entry was “inactive”; with `O=C(CSc1nnc(-c2ccco2)n1CC1CCCO1)c1ccccc1` (stereo not given), 25.1 µM (active); with `c1ccc(C2c3[nH]c4ccccc4c3CCN2Cc2cccn2-c2cccnc2)nc1` (stereo not given), 15.8 µM (active).
For the compound `O=C(CSc1nc2ccccc2nc1Cc1ccccc1)N1CCCCC1`, the Potency result was “inactive”.
Under `COc1cc(NC(=O)c2cc(C3CC3)nc3c2c(C)nn3-c2ccccc2)cc(OC)c1` stands “inactive”; under `Oc1c(Br)cc(/C=N/NC(=S)NCC2CCCO2)cc1Br` (stereo not given), 2.51 µM (active).
Under `S=C(NCCc1ccccc1)NCC1CCCO1` (stereo not given) stands “inactive”; under `CCOC(=O)c1cc2c(=O)[nH]c(C(Cl)(Cl)Cl)nc2o1`, 17.8 µM (active).
Under `COc1ccc(NC(=S)NC2CCS(=O)(=O)C2)cc1` (stereo not given) stands “inactive”.
Regarding `COc1cccc(C(=O)NC2=NC(c3ccc(N(C)C)cc3)CC(=O)N2)c1` (stereo not given), the Potency result was “inactive”.
Turning to `COc1ccc(-c2c(C)c3ccc(O)c(CN4CCN(C)CC4)c3oc2=O)cc1OC`, the Potency entry was “inactive”.
With `COc1cccc(NC(=O)CN2CCN(CC(=O)Nc3ccccc3Cl)CC2)c1` the entry was “inactive”.
`CCNC(=O)Cn1nc(C)n2c(cc3c(OC)cccc32)c1=O`: the Potency entry was “inactive”.
With `CCOc1ccc(-c2nc(C)sc2CC(=O)O)cc1` the entry was “inactive”; with `CCCCOc1ccc(C(C)(O)CCN2CCOCC2)cc1` (stereo not given), “inactive”; with `CCOc1ccc(-c2nonc2NC(=O)c2oc3ccc(CC)cc3c2C)cc1`, “inactive”.
With `CCCCN(C(=O)c1nn(C)c(=O)c2ccccc12)c1c(N)n(CCC)c(=O)[nH]c1=O` the entry was “inactive”; with `COc1ccc(NC2=CC(=S)NC(C)(C)C2)cc1`, 35.5 µM (active); with `CCCCn1c(N)c(N(CC)C(=O)c2ccc(N(C)S(=O)(=O)c3ccc(C)cc3)cc2)c(=O)[nH]c1=O`, “inactive”.
Under `Cc1ccccc1-c1nc2cc(NC(=O)c3cccc(OCCC(C)C)c3)ccc2o1` stands “inactive”.
Turning to `Cc1onc(NC(=O)c2ccc([N+](=O)[O-])o2)c1Br`, the Potency is 28.2 µM (active).
With `CC1=C(C(=O)N2CCN(c3cccc(C(F)(F)F)c3)CC2)C2(CCCCC2)OC1=O` the entry was “inactive”; with `CCS(=O)(=O)N1CCc2cc(C(=O)N3CCN(c4ccccc4OC)CC3)ccc21`, “inactive”.
With `CC(C)(C)C1C/C(=C/c2ccco2)C(=O)/C(=C/c2ccco2)C1` (stereo not given) the figure was 39.8 µM (active); with `Cc1ccccc1NC(=O)c1c(NC(=O)c2ccccc2F)sc2c1CCC(C)C2` (stereo not given), “inactive”; with `COc1ccc(-c2nc3c4ccccc4n(CC(=O)Nc4ccc(C(C)=O)cc4)c(=O)n3n2)cc1`, “inactive”.
With `CN(C(=O)CSc1nc2ccc(NC(=O)COc3ccccc3)cc2s1)c1ccccc1`, the Potency result was “inactive”.
Under `CCOc1ccc(-c2cc3c(=O)n(CC(=O)NCc4ccc(OC)cc4)ccn3n2)cc1` stands “inactive”.
With `COc1c(O)cc2oc(-c3ccc(O)c(O)c3)cc(=O)c2c1O` the figure was 39.8 µM (active); with `CCOc1ccc(C(=O)CCC(=O)Nc2ccncc2)cc1`, “inactive”; with `O=C(c1ccc2c(c1)N(Cc1ccccc1F)C(=O)c1ccccc1S2(=O)=O)N1CCOCC1`, “inactive”.
With `O=C(Nc1ccc(Cl)cc1)c1cccc(OC(=S)N2CCOCC2)c1` the entry was “inactive”.
Regarding `CCCCN(C(=O)c1ccc(C)o1)c1c(N)n(CCCC)c(=O)[nH]c1=O`, the Potency result is “inactive”.
With `O=C(Nc1ccc(S(=O)(=O)Nc2ccccn2)cc1)c1ccccc1`, the Potency entry is “inactive”.
With `COc1cc(NS(=O)(=O)c2ccc(NC(=O)c3ccc(S(=O)(=O)N4CCCCC4)cc3)cc2)ncn1` the entry was “inactive”; with `CCOC(=O)C(=O)Nc1nc(-c2ccccc2)c(CC)s1`, “inactive”; with `COc1ccc(CCNC2=CC(=O)CC(C)(C)C2)cc1`, “inactive”.
In the case of `Cc1ccc(NC(=O)c2nc(S(=O)(=O)Cc3cccc(C)c3)ncc2Cl)cc1`, the Potency is 12.6 µM (active).
Under `Cc1ccc(-c2cn3c(n2)sc2cc(C(=O)NCc4cccs4)ccc23)c(C)c1` stands “inactive”; under `O=C(c1cn2ccccc2n1)N1CCc2c([nH]c3ccccc23)C1c1ccccn1` (stereo not given), “inactive”.
With `Cc1ccc(OCC(=O)Nc2ccccc2C(=O)NC2CC2)cc1`, the Potency result is “inactive”.
With `CCOc1ccccc1NC(=S)NC(=O)CCc1ccccc1` the figure was 7.94 µM (active); with `COc1cc2nc(SCC(=O)Nc3ccccc3F)n3nc(-c4ccccc4)nc3c2cc1OC`, “inactive”.
Under `O=S(=O)(NCCc1nnc2ccc(SCc3ccc(Cl)cc3Cl)nn12)c1ccccc1` stands “inactive”.
Under `Cc1ccc(Nc2nc3ccccc3nc2-n2nc(C)cc2C)c(Cl)c1` stands “inactive”; under `O=C(CN1CCN(S(=O)(=O)/C=C/c2ccccc2)CC1)NC(=O)NCc1ccco1`, 28.2 µM (active); under `CCc1ccc(N2C(=O)CN(S(=O)(=O)CC)CC2(C)C(=O)NC2CCCCC2)cc1` (stereo not given), “inactive”.
In the case of `O=C1CCCCC1C(=O)c1ccccc1` (stereo not given), the Potency entry is “inactive”.
Under `Cc1ccc(NC(=O)NC(C)c2c(-n3cccc3)sc(C)c2C)c(C)c1` (stereo not given) stands “inactive”.
Under `Cc1ccccc1-n1c(=O)c2ccccc2n(Cc2ccc(F)cc2)c1=O` stands “inactive”; under `CCn1cc2nc(SCc3ccccc3Cl)n(CCc3ccccc3)c(=O)c2n1`, “inactive”.
With `N#Cc1ccccc1S(=O)(=O)N1CCN(Cc2c(O)ccc3ccccc23)CC1` the figure was 0.891 µM (active); with `COC(=O)c1ccc(CN2CCN(CCCc3ccccc3)C(CCO)C2)cc1` (stereo not given), “inactive”.
Consider `Cc1ccc(Oc2c(C(F)(F)F)oc3c(CN4CCCCC4)c(O)ccc3c2=O)cc1`, for which the Potency entry was “inactive”.
In the case of `O=C(NCC(c1ccc(Cl)cc1)N1CCOCC1)c1ccccc1F` (stereo not given), the Potency result is “inactive”.
Under `CC(C)(C)OC(=O)N1CCC(c2c(C(=O)N3CCc4ccccc4C3)cnn2-c2ccc(F)cc2)CC1` stands “inactive”; under `COc1ccc(-c2nc(Cn3c(=O)cc(C)c4c(C)nn(-c5ccccc5)c43)c(C)o2)cc1OC`, “inactive”; under `O=C(Nc1ccc(N2CCOCC2)cc1)c1ccc2c(c1)OCO2`, “inactive”.
With `Cc1oc2ccc(O)c(CN3CCC(C)CC3)c2c1C(=O)Nc1ccccc1` the entry was “inactive”.
Under `COc1cc(NS(=O)(=O)c2ccc(NC(=O)CN3C(=O)c4ccccc4C3=O)cc2)ncn1` stands “inactive”.
In the case of `CC(C)CNC(=S)NC(=O)c1ccc(Cl)cc1`, the Potency is 50.1 µM (active).
With `CCCCn1c(N)c(N(CC)C(=O)c2ccccc2C(F)(F)F)c(=O)[nH]c1=O` the entry was “inactive”.
In the case of `O=C(CCc1nc(CN2CCN(S(=O)(=O)c3ccc(Br)cc3)CC2)no1)N1CCCCC1`, the Potency result was “inactive”.
Under `S=C(NCC1CCCO1)N1CCN(c2ccc(Cl)c(Cl)c2)CC1` (stereo not given) stands “inactive”; under `Cc1ccc(OCC(=O)Nc2ccccc2C(=O)NC2CC2)cc1C`, 35.5 µM (active); under `O=c1c2ccccc2oc2nc(C3CCCCC3)n(Cc3ccco3)c(=O)c12`, “inactive”.
As for `Cc1c(NC(=O)Nc2ccc(F)c(Cl)c2)c(=O)n(-c2ccccc2)n1C`, the Potency result was “inactive”.
Under `COc1ccc(NS(=O)(=O)c2ccc(NC(=S)NC(=O)CC(C)C)cc2)cc1` stands “inactive”; under `CCOc1ccc(C(=O)c2cn(Cc3ccc(F)cc3)c3ccc(F)cc3c2=O)cc1`, “inactive”.
In the case of `CSc1nnc(NC(=O)c2nc(S(=O)(=O)Cc3ccc(C)cc3)ncc2Cl)s1`, the Potency was 3.16 µM (active).
Take `CCc1c(C)sc(NC(=O)C2c3ccccc3Oc3ccccc32)c1C(=O)OC(C)C`: the Potency result was “inactive”.
Under `CCc1ccc(CCC(=O)Nc2ccc(S(N)(=O)=O)cc2)o1` stands 50.1 µM (active); under `Cc1ccccc1NC(=O)c1cc2c([nH]c1=O)CC(C)(C)CC2=O`, “inactive”.
As to `CCOC(=O)C(NS(=O)(=O)c1ccc(C)cc1)(C(F)(F)F)P(=O)(OCC(C)C)OCC(C)C` (stereo not given), the Potency is 22.4 µM (active).
With `CCCC12CN3CC(C)(CN(C1)C3c1ccccc1Cl)C2=O` (stereo not given) the entry was “inactive”; with `CCOc1cccc(NC(=O)c2ccc(F)c(S(=O)(=O)N(CC)c3cccc(C)c3)c2)c1`, “inactive”.
